The list is not random: actives were taken first. Their share in the collection is about 11%.
ALDH1A1 block: qHTS Assay for Inhibitors of Aldehyde Dehydrogenase 1 (ALDH1A1); Aldehyde dehydrogenase 1A1 (Homo sapiens), P00352; Purified ALDH1A1, NADH fluorescence, propionaldehyde substrate; AID 1030, 2008; 220,000 compounds, 7.3% hits; Potency, µM (titrated, usually from 75.3 µM), for the others: at the top dose activity, negative = inhibition, actives largely listed as inhibitors;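 note: potency is the fitted concentration of half-maximal effect; plate controls were no enzyme wells and a reference inhibitor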
HPGD inh: qHTS Assay for Inhibitors of HPGD (15-Hydroxyprostaglandin Dehydrogenase) | Potency, µM, for inactives: top-dose activity change, negative = inhibition, hits mostly inhibitors | purified HPGD, NADH fluorescence kinetic, PGE2 substrate | 150,000 compounds, 4.3% hits | 15-hydroxyprostaglandin dehydrogenase [NAD(+)] (Homo sapiens), P15428; note: potency is the fitted concentration of half-maximal effect
Target sequence (P15428 whole entry, looked up): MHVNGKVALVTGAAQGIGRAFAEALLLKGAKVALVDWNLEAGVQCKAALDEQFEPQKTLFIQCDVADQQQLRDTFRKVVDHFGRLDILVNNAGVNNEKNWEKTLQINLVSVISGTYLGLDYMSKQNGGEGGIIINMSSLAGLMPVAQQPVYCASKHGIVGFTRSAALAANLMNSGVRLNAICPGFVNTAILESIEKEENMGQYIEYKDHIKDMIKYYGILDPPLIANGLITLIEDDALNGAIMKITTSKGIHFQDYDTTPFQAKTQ
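20 nM HPGD preincubated 15 min at room temperature with compound in 50 mM Tris-HCl pH 8, 0.01% Tween 20. Started with 1 mM NAD+ and 30 uM prostaglandin E2; NADH fluorescence (360/450 nm) read 5 times over 30-s intervals, last minus first.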
PNC inhibitor: High Content Assay for Compounds that inhibit the Assembly of the Perinucleolar Compartment; AID 2417, 2010; activity change (PNC), negative = inhibition, % at 10 µM; 140,000 compounds, 3.1% hits; PC3M PTB-GFP, PNC prevalence imaging, 16 h; hits give low values;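 active = readout at or below -70, meaning at least 70% loss of cells showing the perinucleolar compartment, a nuclear body marking cancer cells; inconclusive = readout between -30 and a set limit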;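 note: plate controls were DMSO wells for no effect and camptothecin positive control wells for full effect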
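PC3M cells stably expressing PTB-GFP, 750–1000 cells/well, treated 16 h at 37 °C with compound (23 nl of library stock), in duplicate. After paraformaldehyde fixation and Hoechst stain, imaged at 20x; PNC prevalence scored by image analysis.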
IMPase inh: qHTS Assay for Identifying the Cell-Membrane Permeable IMPase Inhibitors. inhibition (IP1 accumulation), % at 46.1 µM. AID 901, 2007. 120,000 tested, under 10 active. Inositol monophosphatase 1 (Rattus norvegicus), P97697. CHO-M1 cells, IP1 accumulation, HTRF TR-FRET ratio; active = well fitted curve in the direction sought with a large enough effect in the signal ratio, not every such curve was filed as active; inconclusive = small, poorly fitted or top-dose-only effect, or a change in a side signal; inactive = no such curve, though single readings can be large or run the other way; the % refers to the signal ratio;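 note: cells stimulated with carbachol in lithium chloride buffer; plate controls were DMSO basal wells for no effect and reference inhibitor wells for full effect; higher means more IMPase inhibition seen as more IP1 and lower FRET ratio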
Target sequence (P97697 whole entry, looked up): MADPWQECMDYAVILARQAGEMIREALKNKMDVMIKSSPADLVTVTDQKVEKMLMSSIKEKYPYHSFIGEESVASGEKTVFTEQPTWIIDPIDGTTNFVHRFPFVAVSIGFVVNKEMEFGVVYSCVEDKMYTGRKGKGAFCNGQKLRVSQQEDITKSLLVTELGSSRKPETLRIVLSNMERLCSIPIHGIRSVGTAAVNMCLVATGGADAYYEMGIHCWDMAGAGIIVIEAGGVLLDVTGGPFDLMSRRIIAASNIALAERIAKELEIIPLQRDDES
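Measured: the HTRF emission ratio (665/620 nm) plus the 620 nm donor channel, each fitted to the Hill equation to give AC50. Cells were CHO-M1 given compounds up to 46 uM and a 30 min carbachol stimulation at 37C.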
ALOX12 inhib: qHTS Assay for Inhibitors of 12-hLO (12-human lipoxygenase) | Polyunsaturated fatty acid lipoxygenase ALOX12 (Homo sapiens), P18054 | purified 12-hLO, xylenol orange hydroperoxide absorbance | Potency, µM (titrated, usually from 57.1 µM), for inactives: top-dose activity change, negative = inhibition, hits mostly inhibitors | 150,000 compounds, 0.12% hits | AID 1452, 2008; active = well fitted curve in the direction sought with a large enough effect; inconclusive = small, poorly fitted or top-dose-only effect, or another doubt; inactive = no such curve, though single readings can be large; an effect the other way counts as inactive or inconclusive; note: potency is the fitted concentration of half-maximal effect; nearly all actives have a fitted effect of over 55% in size
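Xylenol orange chromogenic assay: hydroperoxide from 12hLO oxidises Fe(II), giving red-shifted Fe(III)-XO absorbance. Conditions: 150 nM enzyme, 40 uM arachidonic acid, 25 mM Hepes pH 7.0, 0.01% Triton X-100, 30 min, room temperature.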
IMPase Li inh: qHTS Assay for Identifying the Cell-Membrane Permeable IMPase Inhibitors: Potentiation with Lithium | 210,000 compounds, 0.35% hits | CHO-M1 cells, IP1 TR-FRET (IP-One), carbachol + lithium | Potency, µM (series often up to 59.4 µM), for inactives: top-dose activity, negative = IMPase inhibition, usual class: inhibitors; active = well fitted curve in the direction sought with a large enough effect; inconclusive = small, poorly fitted or top-dose-only effect, or another doubt; inactive = no such curve, though single readings can be large; an effect the other way counts as inactive or inconclusive;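 note: IP1 builds up when IMPase is blocked and the TR-FRET signal falls; potency is the fitted concentration of half-maximal effect; plate controls were basal vehicle for no effect and high inhibitor control for full effect; nearly all actives have a fitted effect of over 50% in size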
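CHO cells stably expressing M1 receptor (2000/well) were cultured 16–30 h, then exposed to compounds with a small lithium addition for 30 min at 37C. IP1 was measured by TR-FRET competition; AC50 from Hill fits.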
Starred values were filed as active, the others as inactive; ? = inconclusive; / = no result shown; [ ] = another dose, or the depositor's remark. Unless noted, calls come from the whole dose curve; as a rule, active = well fitted inhibition curve with a large enough effect (not every such curve was filed as active); inconclusive = small, poorly fitted or top-dose-only effect, or another doubt; inactive = no such curve, though single readings can be large or run the other way. Unless noted, % is set by controls: 0 for no effect and ±100 for the full control effect.

SMILES	ALDH1A1 block	HPGD inh	PNC inhibitor	IMPase inh	ALOX12 inhib	IMPase Li inh
Cc1cc(C(=O)N[C@@H](c2ccccc2)[C@]2(C)C[C@H]2[C@@H](C)C(=O)Nc2ccc3ccccc3c2)n(C)n1	?	-6%	/	/	?	-4%
Clc1ccc(-n2c(SCc3nc4ccccc4[nH]3)nnc2-c2ccncc2)cc1	1%	-4%	13	6	-5%	-2%[38.3 µM]
CCOC(=O)c1c(NC(=O)Nc2ccc(F)cc2)sc2c1CCN(C)C2	-6%	/	/	/	/	/
NS(=O)(=O)c1ccc(CNC(=S)Nc2ccc(F)c(Cl)c2)cc1	-21%	/	/	/	/	-3%
Cc1ccc(/C=N/NC(=O)c2cc(C3CC3)nc3ccccc23)o1	-2%	-20%	-108*	/	-3%	2%
NNC(=O)c1ccc(-c2ccccc2F)cc1	1.1µM*	/	/	/	/	/
COc1ccccc1CN(C)CC(=O)Nc1ccccc1-c1ccccc1	?	/	/	/	/	9%
CCOC(=O)c1ccc(COc2nc3ccccc3nc2-c2ccccc2NC(C)=O)o1	1%	-13%	-115*	8	-3%	28%[38.3 µM]
O=C1NCCCCC1NC1CC(=O)N(c2ccccc2)C1=O (stereo not drawn)	-12%	-4%	-10	9	-2%	3%[38.3 µM]
O=C(CCCn1c(=O)[nH]c2ccsc2c1=O)N1CCCCC1	-7%	14µM*	?	-4	-4%	-5%[38.3 µM]
Nc1cccc(-c2nnc3n2CCCCC3)c1	-10%	/	/	/	/	4%
CN=c1scc(C)n1/N=C/c1ccc(O)c(O)c1O	3.2µM*	7.1µM*	-7	?	-29%	80%[38.3 µM]
COc1ccc2nc(SCC(=O)N(C)C3CCCCC3)c(C#N)cc2c1	25µM*	?	34	-2	-7%	10%
COc1ccc(C(=O)Cc2ccc3c(c2)OCO3)c(O)c1	-1%	?	57	/	8%	?
Nc1nc(Cl)cc(NCCO)n1	-1%[13.5 µM]	-7%	/	/	-4%[11.4 µM]	-7%
Cn1c(-c2cc(Br)ccc2O)n[nH]c1=S	3%	14µM*	?	2	-6%	23%[38.3 µM]
O=c1cc(CN2CCN(c3ccccc3F)CC2)c2cc(O)c(-c3ccccc3)cc2o1	28µM*	-23%	20	/	4%	-10%
O=C(O)c1cc(-c2ccncc2)nc2ccc(S(=O)(=O)N3CCOCC3)cc12	7%	-8%	20	3	-5%	-16%[38.3 µM]
CC1(C)C(=O)C2(CCCCC2)C(=O)OC1c1ccc(O)cc1 (stereo not drawn)	3%	-11%	-28	2	-6%	-2%[38.3 µM]
CCOC(=O)CCCCC(=O)c1[nH]c(=O)[nH]c1CSc1nnc2c3cc(Br)ccc3n(C)c2n1	0.63µM*	/	/	/	/	11%
C[C@@H]1C=CCC(=O)OC[C@H](C)C(=O)OC[C@H]2O[C@H]1C=C[C@H]2O	-12%[13.5 µM]	/	/	/	/	/
COc1ccc(-c2[nH]ncc2-c2nc(C)cs2)c(O)c1	-9%	/	/	/	/	3%
Cc1cccc(NC(=O)Cn2cc(C(=O)C3CCCCC3)c3ccccc32)c1C	/	/	/	6	/	/
